# Screening data: PubChem, National Center for Advancing Translational Sciences (NCATS)
# PLK1 PBD block: qHTS for Inhibitors of PLK1-PDB (polo-like kinase 1 - polo-box domain): Primary Screen; Serine/threonine-protein kinase PLK1 (Homo sapiens), P53350; Plk1 PBD binding of FITC phosphopeptide, fluorescence polarization; Potency, µM, without a hit: max response, negative = inhibition, most hits filed as inhibitors; 360,000 tested, 2.8% active; further: series mostly up to about 57 µM; nearly all actives have a fitted effect of over 65% in size
# GCN5L2 inh: qHTS Assay for Inhibitors of GCN5L2; Histone acetyltransferase KAT2A (Homo sapiens), Q92830; GCN5L2 HAT assay, ThioGlo1 CoA-SH fluorescence; Potency, µM (top dose mostly 58.9 µM), for inactives: at the top dose activity change, negative = inhibition, hits mostly inhibitors; 390,000 tested, 0.21% active; AID 504327, 2011
#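 Preincubate 20nM GCN5L2 with compound 15 min, RT → add 50uM ThioGlo1 + 75uM H3(1-25) + 70uM acetyl-CoA → read fluorescence 0 and 20 min. Primary qHTS; fluorescent artifacts likely.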
# VDR inh: Inhibitors of the vitamin D receptor (VDR): qHTS. VDR-SRC2-3 peptide fluorescence polarization, 2 h. 400,000 tested, 0.93% active. Vitamin D3 receptor (Homo sapiens), P11473. Potency, µM, without a hit: max response, negative = inhibition, usual class: inhibitors
#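 Compounds are added to VDR with labelled SRC2-3 coactivator peptide and held 2 h at room temperature. Inhibition of the VDR–peptide interaction is then read as a change in fluorescence polarization.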
# TDP1 cell CPT: qHTS for Inhibitors of human tyrosyl-DNA phosphodiesterase 1 (TDP1): qHTS in cells in presence of CPT; chicken DT40 Tdp1-/-;hTDP1 cells + 20 nM CPT, ATP luminescence, 48 h; Potency, µM (top dose mostly 46.2 µM), for inactives: top-dose activity change, negative = growth inhibition, most hits filed as inhibitors; 420,000 tested, 12% active; further: nearly all actives have a fitted effect of over 55% in size
#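 Chicken DT40 Tdp1-/- cells complemented with human TDP1, 400 cells/well, exposed to compounds plus 20 nM camptothecin for at least 48 h at 37 C; viability read as ATP content by CellTiter-Glo luminescence.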
# TDP1 block: qHTS Assay for Inhibitors of Tyrosyl-DNA Phosphodiesterase (TDP1) | Potency, µM (highest dose often 130 µM), without a hit: top-dose activity change, negative = inhibition, usual class: inhibitors | recombinant TDP1, AlphaScreen DNA substrate cleavage | 350,000 tested, 0.28% active; further: nearly all actives have a fitted effect of over 40% in size
# Target sequence (Q9NUW8 whole entry, looked up): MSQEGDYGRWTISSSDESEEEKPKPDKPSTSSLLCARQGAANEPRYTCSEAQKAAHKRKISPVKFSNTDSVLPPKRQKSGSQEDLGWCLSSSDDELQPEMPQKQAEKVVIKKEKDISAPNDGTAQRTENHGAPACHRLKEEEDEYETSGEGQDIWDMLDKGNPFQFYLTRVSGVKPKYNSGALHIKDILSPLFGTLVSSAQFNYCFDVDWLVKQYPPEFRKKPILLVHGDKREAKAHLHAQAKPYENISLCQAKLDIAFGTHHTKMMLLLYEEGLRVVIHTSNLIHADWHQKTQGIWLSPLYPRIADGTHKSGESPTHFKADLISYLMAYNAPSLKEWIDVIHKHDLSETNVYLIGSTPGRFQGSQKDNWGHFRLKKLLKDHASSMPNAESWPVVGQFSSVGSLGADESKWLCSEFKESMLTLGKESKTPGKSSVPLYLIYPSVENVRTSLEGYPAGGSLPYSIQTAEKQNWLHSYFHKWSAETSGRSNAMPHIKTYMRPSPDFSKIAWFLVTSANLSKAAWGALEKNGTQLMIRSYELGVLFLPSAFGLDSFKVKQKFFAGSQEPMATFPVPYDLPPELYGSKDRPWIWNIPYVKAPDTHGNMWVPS
#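 AlphaScreen read-out: signal falls as enzyme removes the 3' tyrosine-FITC from a 5'-biotinylated DNA oligo (15 nM, 5 min, RT). Enzyme was E. coli-made recombinant Tdp1 at 1 nM, exposed to compound for 15 min beforehand; beads 10 ug/ml, 10 min.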
# TDP1 cell noCPT: qHTS for Inhibitors of human tyrosyl-DNA phosphodiesterase 1 (TDP1): qHTS in cells in absence of CPT; DT40 Tdp1-/- hTDP1 cells, no CPT, ATP luminescence, 48 h; Potency, µM (doses to about 46.2 µM), for inactives: at the highest dose activity change, negative = growth inhibition, most hits filed as inhibitors; 420,000 tested, 15% active; AID 686978, 2013; further: nearly all actives have a fitted effect of over 55% in size
#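 Cells were dispensed at 400 per well, compounds added by pin tool, plates incubated ≥48 hr at 37 °C, then CellTiter-Glo added for 30 min at room temperature before luminescence reading. Line: DT40 Tdp1-/- complemented with hTDP1; camptothecin omitted.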
# Active calls of the source: *; ? = inconclusive; . = not tested or not shown; [ ] = remark or other dose. Shown are actives, neighbours in structure and some others; about 18% of the full set was active somewhere. The call rests on the fitted dose curve; in most records, active means well fitted curve in the direction sought with a large enough effect; inconclusive means small, poorly fitted or top-dose-only effect, or another doubt; inactive means no such curve, though single readings can be large; an effect the other way counts as inactive or inconclusive. On the % scale 0 is the no-effect control and ±100 the full control effect; potency means the concentration at half of the fitted maximal effect.
SMILES,PLK1 PBD block,GCN5L2 inh,VDR inh,TDP1 cell CPT,TDP1 block,TDP1 cell noCPT
CCn1c(=O)cc(SCC(=O)NCc2ccc(F)cc2Cl)c2ccccc21,.,-0.1%,3.1%,?,3.5%,?
CN(C(=O)c1ccc2c(c1)N(Cc1ccc(F)cc1)C(=O)c1ccccc1S2(=O)=O)C1CCCCC1,.,-13.3%,-6.8%,23.1µM*,8.1%,16.4µM*
COC(=O)c1cn(C(=O)c2cc(Cl)ccc2Cl)c2ccccc12,-10.5%,-22.2%,-10.6%,-22.9%,.,-25.9%
CCOC(=O)N/N=C/c1ccc(OCCSc2ccc(Cl)cc2)c(OC)c1,5.3%,-5.2%,-11.8%,14.6µM*,2.7%,25.9µM*
CC(O)(c1ccccc1)c1nc(-c2ccc(Cl)cc2)cs1 (stereo not given),-6.2%,.,.,?,.,?
CC/C(=C/c1sc2ccccc2[n+]1CC)SC,-8.9%,-7.6%,-18.8%,13µM*,2.7%,11.6µM*
Cc1ccc(C)c(Nc2nn3c(=O)c4ccc(C(=O)NCc5cccs5)cc4nc3s2)c1,.,-14.6%,7.9%,?,2.5%,14.6µM*
CCOC(=O)CSc1nc2cc(OC)ccc2cc1C#N,-6.3%,?,-0.3%,16.4µM*,4.8%,23.1µM*
COc1ccc2cc3cc(C(=O)NCCc4ccc(OC)c(OC)c4)oc3nc2c1,-5.3%,-11.6%,12.4%,11.6µM*,5.2%,18.4µM*
CCOc1ccc(CNCc2c(C(=O)O)c(C)n(Cc3ccc(C)cc3)c2C)cc1,.,-2.8%,18.8%,?,0.0%,18.4µM*
CC(C)c1ccc(NC(=O)c2ccc3c(c2)C(=O)N(Cc2cccnc2)C3=O)cc1,0.2%,-2.2%,-14.3%,-8.2%,0.2%,-14.7%
CCC(Sc1nc2n[nH]c(C)c2c(=N)n1-c1ccc(Br)cc1)C(=O)N(CC)CC (stereo not given),.,1.1%,9.8%,18.4µM*,7.0%,14.6µM*
COC(=O)Oc1ccc(/C=N/NC(=O)CSCc2ccc(Cl)cc2)cc1OC,-10.7%,-9.9%,-6.5%,25.9µM*,3.5%,11.6µM*
S=c1[nH]c(=S)c2[nH]cnc2[nH]1,.,.,-13.4%,-1.5%,.,5.9%
COc1ccc(NC(=O)N2CCN(S(=O)(=O)c3ccc4c(ccn4C)c3)CC2)cc1OC,.,-6.0%,10.5%,-17.1%,7.7%,-2.7%
O=C(O)c1ccc(C(S(=O)(=O)c2ccccc2)S(=O)(=O)c2ccccc2)cc1,4.4%,.,.,10.9%,.,-8.4%
N#Cc1ccc(NC(=S)NC(=O)C2CCCCC2)cc1,-7.5%,-1.2%,-2.6%,?,-1.5%,?
O=c1c2ccccc2sn1-c1cc(S(=O)(=O)N2CCOCC2)ccc1N1CCCCC1,.,.,28.2µM*,2.51µM*,1.0%,5.62µM*
Cc1cc(C)c(S(=O)(=O)N2CCCC(C(=O)NC3CCCC3)C2)c(C)c1 (stereo not given),3.8%,-7.7%,-5.6%,?,8.4%,20.6µM*
O=Cc1ccc(OCCCOc2cccc3cccnc23)cc1,-2.4%,4.9%,-15.1%,-10.2%,5.2%,?
Cc1cc(C)cc(N(CCC(=O)Nc2nnc(C)s2)S(=O)(=O)c2ccc(Cl)cc2)c1,-5.1%,0.0%,2.1%,?,1.2%,23.1µM*
CSC1=NC(C)(C)C=C(/C=C/c2c(Cl)cccc2Cl)N1,-22.5%,-17.0%,7.4%,14.3%,2.9%,4.3%
Cn1c(=O)c2c(nc(NCC3CCCO3)n2Cc2ccccc2)n(C)c1=O (stereo not given),-10.5%,-1.8%,13.3%,?,8.2%,?
CCCCCCCC[n+]1c(C)n(-c2ccccc2)c2ccc(NC(C)=O)cc21,-3.9%,-12.3%,20.5%,0.411µM*,3.7%,0.82µM*
Cc1ccc(NC(=O)Cn2cnc(C(=O)Nc3ccc(C)c(C)c3)n2)cc1C,5.5%,-1.2%,-3.8%,12.9%,-4.0%[56.1 µM],-4.5%
SMILES,PLK1 PBD block,GCN5L2 inh,VDR inh,TDP1 cell CPT,TDP1 block,TDP1 cell noCPT
O=C(Nc1cc2c(cc1Cl)-c1ccc([N+](=O)[O-])cc1C2=NO)C(F)(F)F,2.3%,.,-5.3%,?,.,23.1µM*
CCOC(=O)N1CCN(Cc2nc3cc(NC(=O)C(C)C)ccc3n2C)CC1,4.1%,1.4%,?,-1.9%,.,-12.2%
COc1ccc(-c2csc(N(CCc3ccccc3)C(=O)COc3ccccc3)n2)cc1,3.7%,-14.3%,-2.2%,?,2.0%,?
Cc1cccn2c(Nc3ccccc3)c(-c3ccccn3)nc12,-7.1%,-3.6%,-9.0%,18.4µM*,5.0%,20.6µM*
Cc1ccc2nc(-c3ccc(F)cc3)c(NC(C)(C)CC(C)(C)C)n2c1,.,-9.9%,-4.5%,16.4µM*,3.2%,8.2µM*
O=C(NC1CC2CCCC(C1)N2C(=O)Nc1ccc(Cl)c(C(F)(F)F)c1)C1CC1 (stereo not given),?,-6.5%,-8.7%,?,-6.0%,16.4µM*
Cn1cc(-c2coc3c(C(=O)NCc4cccs4)cccc23)cn1,-2.9%,.,.,?,.,?
O=C(c1ccc(CNS(=O)(=O)c2ccc(F)cc2)cc1)N1CCCCCC1,1.7%,.,.,?,.,14.6µM*
CC1(C)S[C@@H]2[C@H](NC(=O)C(c3ccccc3)S(=O)(=O)O)C(=O)N2[C@H]1C(=O)O (stereo not given in full),.,.,.,-5.0%,.,1.1%
Cc1ccc(C)c(N2CCN(C(=O)C3CCC3)CC2)c1,3.6%,-28.9%,5.3%,-5.0%,.,-1.3%
O=C(c1ccc(N2CCN(C3CC(=O)N(Cc4cccs4)C3=O)CC2)cc1)c1cccnc1 (stereo not given),1.4%,-6.8%,-9.0%,16.4µM*,5.5%,?
O=C1c2oc3ccc(F)cc3c(=O)c2C(c2ccc(F)cc2)N1CCCN1CCOCC1 (stereo not given),-19.6%,.,-27.5%,-33.8%,.,-25.5%
COc1ccc2cnn(-c3ccc(C)cc3)c(=O)c2c1OC,-4.0%,2.2%,21.4%,14.6µM*,1.4%,20.6µM*
CC(NC(=O)c1ccc(F)cc1)c1ccc2c(c1)CCCC2 (stereo not given),0.5%,9.1%,5.5%,20.6µM*,4.0%,13µM*
COc1ccc(Oc2ccccc2C=O)cc1,-8.3%,3.6%,11.3%,11.6µM*,2.0%,5.8µM*
COc1cc(C(C)=O)ccc1Oc1cc(NN2CCCCC2)c([N+](=O)[O-])cc1[N+](=O)[O-],-6.9%,-0.8%,-3.7%,23.1µM*,.,?
